In experiment [1] the target is human MET Proto-Oncogene, Receptor Tyrosine Kinase (MET), MET (gene 4233) (UniProt P08581). In words: NVS_ENZ_hMet: NovaScreen (NVS) Enzymatic Assay for human MET Proto-Oncogene, Receptor Tyrosine Kinase (MET) (AID 2283180). In short, it runs like this: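 Cell-free MET kinase assay using recombinant protein and fluorescent substrate, with mobility-shift separation; read 1 h after dosing. Primary duplicate at 25 uM; actives in singleton concentration-response to 50 uM maximum. Signal loss versus DMSO.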

The target in experiment [2] is human Mitogen- and Stress-activated Protein Kinase-1 (Msk1), RPS6KA5 (gene 9252) (UniProt O75582). In words: NVS_ENZ_hMsk1: NovaScreen (NVS) Enzymatic Assay for human Mitogen- and Stress-activated Protein Kinase-1 (Msk1) (AID 2283187). In short, it runs like this:
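Recombinant kinase with fluorescent substrate; product separated by electrophoretic mobility shift, read 1 h after dosing. Screened in duplicate at 25 uM; hits (e.g. ≥30% inhibition) tested in concentration–response up to 50 uM. DMSO baseline.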

For experiment [3], the target named is human NIMA (Never In Mitosis Gene A)-Related Kinase 2 (NEK2), NEK2 (gene 4751) (UniProt P51955). In words: NVS_ENZ_hNEK2: NovaScreen (NVS) Enzymatic Assay for human NIMA (Never In Mitosis Gene A)-Related Kinase 2 (NEK2) (AID 2283188). In short, it runs like this: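 Cell-free NEK2 enzyme activity after 1 h exposure, read by fluorescence with electrophoretic mobility shift separating substrate and product. Primary screen in duplicate at 25 uM; actives then run as concentration series. Loss of signal versus DMSO scored.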

Experiment [4] deals with human p21 Activated Kinase 4 (PAK4), PAK4 (gene 10298) (UniProt O96013). Kind of experiment: NVS_ENZ_hPAK4: NovaScreen (NVS) Enzymatic Assay for human p21 Activated Kinase 4 (PAK4) (AID 2283189). The method in brief:
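Cell-free recombinant human PAK4 activity assay; fluorescent substrate and product separated by electrophoretic mobility shift, read 1 h after dosing. Initially tested in duplicate at 25 uM, relative to DMSO baseline.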

Experiment [5] addresses human Phosphodiesterase 4A1 (PDE4A1), PDE4A (gene 5141) (UniProt P27815). Kind of experiment: NVS_ENZ_hPDE4A1: NovaScreen (NVS) Enzymatic Assay for human Phosphodiesterase 4A1 (PDE4A1) (AID 2283191). In short, it runs like this: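 Cell-free recombinant human PDE4A1 with fluorescent substrate; product separated by electrophoretic mobility shift, 1 h. Screened at 25 uM, then up to 50 uM in concentration-response; loss of signal fitted against DMSO.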

Experiment [6] concerns the target human Phosphodiesterase 5 (PDE5), PDE5A (gene 8654) (UniProt O76074). In words: NVS_ENZ_hPDE5: NovaScreen (NVS) Enzymatic Assay for human Phosphodiesterase 5 (PDE5) (AID 2283194). In short, it runs like this:
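Recombinant human PDE5 with specific substrate, read 1 h after dosing by fluorescence with electrophoretic mobility-shift separation of substrate and product. Initial single-concentration duplicate screen at 25 uM, actives followed in concentration series; loss of activity versus DMSO.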

The target of experiment [7] is human Phosphodiesterase 10 (PDE10), PDE10A (gene 10846) (UniProt Q9Y233). In words: NVS_ENZ_hPDE10: NovaScreen (NVS) Enzymatic Assay for human Phosphodiesterase 10 (PDE10) (AID 2283195). The method in brief: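 Recombinant human PDE10 with fluorescent substrate, 1 h, product separated by electrophoretic mobility shift. Loss of enzyme activity fitted against DMSO; initial screen 25 uM in duplicate, actives run to 50 uM maximum.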

The target in experiment [8] is human Phosphoinositide 3-kinase alpha (PI3Ka), PIK3CA (gene 5290) (UniProt P42336). Kind of experiment: NVS_ENZ_hPI3Ka: NovaScreen (NVS) Enzymatic Assay for human Phosphoinositide 3-kinase alpha (PI3Ka) (AID 2283196). The method in brief:
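Duplicate single-point screen (25 uM), then singleton dose-response (max 50 uM) for compounds meeting the threshold. Cell-free kinase reaction, 1 h; fluorescent mobility-shift readout.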

For a further experiment, the target named is PPP2CA (gene 5515) (UniProt P67775). Kind of experiment: NVS_ENZ_hPPP2CA: NovaScreen (NVS) Enzymatic Assay for human Protein Phosphatase 2 Aatalytic subunit Alpha (PPP2CA) (AID 2283199). The method in brief: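 Recombinant human PPP2CA with fluorescent substrate; product separated from substrate by electrophoretic mobility shift, read 1.33 h after dosing. Duplicate single-point at 25 uM, then singleton concentration-response up to 50 uM; loss of signal versus DMSO.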

Experiment [9] addresses Serine/threonine-protein phosphatase PP1-alpha catalytic subunit (Homo sapiens) (UniProt P62136). Kind of experiment: NVS_ENZ_hPPP1CA: NovaScreen (NVS) Enzymatic Assay for human Protein Phosphatase 1 Aatalytic subunit Alpha (PPP1CA) (AID 2283200). The method in brief: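 Recombinant enzyme activity read by fluorescence with electrophoretic mobility shift separating substrate from product, 1.33 h after dosing; loss of signal vs DMSO baseline. Primary screen in duplicate at 25 uM; actives retested in concentration-response up to 50 uM.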

For experiment [10], the target named is human Protein Tyrosine Phosphatase Non-receptor Type 1 (PTPN1), PTPN1 (gene 5770) (UniProt P18031). Kind of experiment: NVS_ENZ_hPTPN1: NovaScreen (NVS) Enzymatic Assay for human Protein Tyrosine Phosphatase Non-receptor Type 1 (PTPN1) (AID 2283201). The method in brief: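 Cell-free fluorogenic-substrate activity assay on recombinant enzyme, read 1.33 h after dosing by fluorescence and electrophoretic mobility shift; loss of signal vs DMSO baseline. Primary screen in duplicate at 25 uM, hits then run in concentration-response up to 50 uM.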

For experiment [11], the target named is Tyrosine-protein phosphatase non-receptor type 11 (Homo sapiens) (UniProt Q06124). In words: NVS_ENZ_hPTPN11: NovaScreen (NVS) Enzymatic Assay for human Protein Tyrosine Phosphatase Non-receptor Type 11 (PTPN11) (AID 2283202). In short, it runs like this: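 Recombinant human PTPN11 activity on a fluorescent substrate, with substrate/product separated by electrophoretic mobility shift; read 0.5 h after dosing, loss of signal vs DMSO. Duplicate 25 uM screen, then concentration-response up to 50 uM.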

Experiment [12] concerns the target human MAP Kinase-Activated Protein Kinase 2 (MAPKAPK2), MAPKAPK2 (gene 9261) (UniProt P49137). In words: NVS_ENZ_hMAPKAPK2: NovaScreen (NVS) Enzymatic Assay for human MAP Kinase-Activated Protein Kinase 2 (MAPKAPK2) (AID 2283178). The method in brief:
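Cell-free recombinant human MAPKAPK2 activity measured by fluorescence with electrophoretic mobility shift separation of substrate and product, 1 hr after dosing. Loss of signal versus DMSO; primary screen at 25 uM, concentration-response up to 50 uM.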

In experiment [13] the target is human Matrix Metalloproteinase-7 (MMP7), MMP7 (gene 4316) (UniProt P09237). In words: NVS_ENZ_hMMP7: NovaScreen (NVS) Enzymatic Assay for human Matrix Metalloproteinase-7 (MMP7) (AID 2283183). The method in brief:
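Cell-free fluorescence enzymatic assay read 1 h after compound addition, activity loss analyzed against DMSO. Primary duplicate testing at 25 uM; compounds meeting threshold rerun in singleton concentration-response up to 50 uM.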

Experiment [14] addresses human Matrix Metalloproteinase-3 (MMP3), MMP3 (gene 4314) (UniProt P08254). Kind of experiment: NVS_ENZ_hMMP3: NovaScreen (NVS) Enzymatic Assay for human Matrix Metalloproteinase-3 (MMP3) (AID 2283185). In short, it runs like this: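 Cell-free recombinant human MMP3 activity, fluorescence intensity read 1 h after dosing. Primary screen duplicate at 25 uM, actives retested in concentration series; loss of signal vs DMSO baseline.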

Experiment [15] has as its target cAMP-dependent protein kinase catalytic subunit alpha (Homo sapiens) (UniProt P17612). Kind of experiment: NVS_ENZ_hPKA: NovaScreen (NVS) Enzymatic Assay for human Protein Kinase A (PKA) (AID 2283192). The method in brief: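 Recombinant human PKA with specific fluorescent substrate, product separated by electrophoretic mobility shift, read 1 h after dosing. Primary screen at 25 uM in duplicate; actives then run in concentration-response up to 50 uM, activity relative to DMSO.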

Experiment [16] has as its target human Matrix Metalloproteinase-9 (MMP9), MMP9 (gene 4318) (UniProt P14780). Kind of experiment: NVS_ENZ_hMMP9: NovaScreen (NVS) Enzymatic Assay for human Matrix Metalloproteinase-9 (MMP9) (AID 2283190).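 Further: cell-free recombinant MMP9 protease activity read by fluorescent substrate signal; active means inhibition seen as loss of fluorescence signal versus DMSO.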 The method in brief: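 Screening concentration 25 uM, duplicate wells, then dose series for confirmation. Cell-free enzymatic reaction measured by fluorescence intensity 1 h post-dosing; decreased signal versus DMSO taken as activity.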

“And” between values parts separate entries of the source, which are not always exact repeats. Equal values may be shown once. Results filed as inconclusive are left out. The source made the active and inactive calls. How the source made its calls: active means hit-call score of the fitted dose curve at least 0.9, where 1 is the maximum; inconclusive means response in the unintended direction; inactive means score below 0.9.

One may read the AC50 as the concentration at which the activity in the assay is half-maximal.

Sequence of human Matrix Metalloproteinase-7 (MMP7), MMP7 (gene 4316) (P09237 whole entry, looked up): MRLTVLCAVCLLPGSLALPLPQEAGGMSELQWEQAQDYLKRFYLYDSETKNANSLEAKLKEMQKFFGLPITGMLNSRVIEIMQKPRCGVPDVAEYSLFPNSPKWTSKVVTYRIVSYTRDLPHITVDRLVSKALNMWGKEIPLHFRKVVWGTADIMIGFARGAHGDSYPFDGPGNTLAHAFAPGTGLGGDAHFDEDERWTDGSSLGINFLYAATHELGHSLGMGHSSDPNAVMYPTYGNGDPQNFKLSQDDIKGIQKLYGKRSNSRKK
Sequence of human Matrix Metalloproteinase-3 (MMP3), MMP3 (gene 4314) (P08254 whole entry, looked up): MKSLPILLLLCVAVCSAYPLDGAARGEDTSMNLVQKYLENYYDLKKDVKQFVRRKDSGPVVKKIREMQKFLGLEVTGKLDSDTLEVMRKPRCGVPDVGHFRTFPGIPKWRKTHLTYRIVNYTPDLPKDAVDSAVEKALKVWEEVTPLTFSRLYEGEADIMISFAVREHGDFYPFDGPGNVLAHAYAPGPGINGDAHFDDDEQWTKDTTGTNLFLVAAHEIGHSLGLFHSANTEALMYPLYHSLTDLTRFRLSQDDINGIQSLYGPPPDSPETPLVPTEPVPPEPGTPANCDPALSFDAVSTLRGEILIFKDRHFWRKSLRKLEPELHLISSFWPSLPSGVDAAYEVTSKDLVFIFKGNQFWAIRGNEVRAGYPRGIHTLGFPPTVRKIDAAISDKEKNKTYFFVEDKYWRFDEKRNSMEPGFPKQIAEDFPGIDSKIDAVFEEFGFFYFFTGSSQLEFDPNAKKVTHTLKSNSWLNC
Sequence of human MET Proto-Oncogene, Receptor Tyrosine Kinase (MET), MET (gene 4233) (P08581 whole entry, looked up): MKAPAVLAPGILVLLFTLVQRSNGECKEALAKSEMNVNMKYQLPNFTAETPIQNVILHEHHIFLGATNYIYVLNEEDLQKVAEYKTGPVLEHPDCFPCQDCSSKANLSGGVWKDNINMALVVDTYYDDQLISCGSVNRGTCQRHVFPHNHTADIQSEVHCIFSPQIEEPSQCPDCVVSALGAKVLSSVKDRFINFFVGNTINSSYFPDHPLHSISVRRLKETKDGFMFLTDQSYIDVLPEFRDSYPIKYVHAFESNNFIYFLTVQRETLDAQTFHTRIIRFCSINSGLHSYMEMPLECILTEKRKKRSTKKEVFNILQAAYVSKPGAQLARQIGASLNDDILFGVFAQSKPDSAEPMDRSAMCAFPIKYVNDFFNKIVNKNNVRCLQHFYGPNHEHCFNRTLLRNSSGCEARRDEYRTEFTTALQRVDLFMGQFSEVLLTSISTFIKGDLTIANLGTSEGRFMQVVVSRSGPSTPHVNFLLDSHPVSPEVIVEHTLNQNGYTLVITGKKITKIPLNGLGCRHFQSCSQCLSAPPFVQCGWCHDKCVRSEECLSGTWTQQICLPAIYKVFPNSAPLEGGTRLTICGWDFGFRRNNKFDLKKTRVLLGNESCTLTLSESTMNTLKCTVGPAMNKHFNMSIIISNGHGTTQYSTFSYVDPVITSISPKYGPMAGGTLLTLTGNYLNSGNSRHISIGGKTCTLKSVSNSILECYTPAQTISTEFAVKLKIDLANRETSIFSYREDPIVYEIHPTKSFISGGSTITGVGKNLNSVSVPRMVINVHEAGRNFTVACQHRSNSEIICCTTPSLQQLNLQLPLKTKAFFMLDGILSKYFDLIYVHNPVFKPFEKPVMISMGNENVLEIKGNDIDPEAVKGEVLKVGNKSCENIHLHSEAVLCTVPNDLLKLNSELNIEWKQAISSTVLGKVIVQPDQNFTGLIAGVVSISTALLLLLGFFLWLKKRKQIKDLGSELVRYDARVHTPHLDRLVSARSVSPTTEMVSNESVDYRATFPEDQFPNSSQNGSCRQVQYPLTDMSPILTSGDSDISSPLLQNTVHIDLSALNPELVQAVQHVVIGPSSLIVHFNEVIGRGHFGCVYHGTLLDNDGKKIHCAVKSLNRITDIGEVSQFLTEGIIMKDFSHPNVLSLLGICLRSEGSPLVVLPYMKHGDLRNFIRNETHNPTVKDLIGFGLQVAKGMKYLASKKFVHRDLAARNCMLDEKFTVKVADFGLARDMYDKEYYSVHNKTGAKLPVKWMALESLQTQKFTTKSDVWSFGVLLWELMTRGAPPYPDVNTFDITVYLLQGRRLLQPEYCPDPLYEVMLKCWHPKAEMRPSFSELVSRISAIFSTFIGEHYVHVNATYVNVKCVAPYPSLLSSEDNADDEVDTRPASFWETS
Sequence of Serine/threonine-protein phosphatase PP1-alpha catalytic subunit (Homo sapiens) (P62136 whole entry, looked up): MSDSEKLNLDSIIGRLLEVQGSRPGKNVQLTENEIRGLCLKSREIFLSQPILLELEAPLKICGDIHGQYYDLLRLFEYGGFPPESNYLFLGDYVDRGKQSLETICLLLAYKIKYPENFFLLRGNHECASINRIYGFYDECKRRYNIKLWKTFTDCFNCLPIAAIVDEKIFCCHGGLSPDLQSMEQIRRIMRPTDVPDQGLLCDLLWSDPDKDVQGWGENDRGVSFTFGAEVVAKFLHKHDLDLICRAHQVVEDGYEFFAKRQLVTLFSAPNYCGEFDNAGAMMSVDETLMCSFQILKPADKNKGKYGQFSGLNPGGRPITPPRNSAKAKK
Sequence of human Phosphodiesterase 4A1 (PDE4A1), PDE4A (gene 5141) (P27815 whole entry, looked up): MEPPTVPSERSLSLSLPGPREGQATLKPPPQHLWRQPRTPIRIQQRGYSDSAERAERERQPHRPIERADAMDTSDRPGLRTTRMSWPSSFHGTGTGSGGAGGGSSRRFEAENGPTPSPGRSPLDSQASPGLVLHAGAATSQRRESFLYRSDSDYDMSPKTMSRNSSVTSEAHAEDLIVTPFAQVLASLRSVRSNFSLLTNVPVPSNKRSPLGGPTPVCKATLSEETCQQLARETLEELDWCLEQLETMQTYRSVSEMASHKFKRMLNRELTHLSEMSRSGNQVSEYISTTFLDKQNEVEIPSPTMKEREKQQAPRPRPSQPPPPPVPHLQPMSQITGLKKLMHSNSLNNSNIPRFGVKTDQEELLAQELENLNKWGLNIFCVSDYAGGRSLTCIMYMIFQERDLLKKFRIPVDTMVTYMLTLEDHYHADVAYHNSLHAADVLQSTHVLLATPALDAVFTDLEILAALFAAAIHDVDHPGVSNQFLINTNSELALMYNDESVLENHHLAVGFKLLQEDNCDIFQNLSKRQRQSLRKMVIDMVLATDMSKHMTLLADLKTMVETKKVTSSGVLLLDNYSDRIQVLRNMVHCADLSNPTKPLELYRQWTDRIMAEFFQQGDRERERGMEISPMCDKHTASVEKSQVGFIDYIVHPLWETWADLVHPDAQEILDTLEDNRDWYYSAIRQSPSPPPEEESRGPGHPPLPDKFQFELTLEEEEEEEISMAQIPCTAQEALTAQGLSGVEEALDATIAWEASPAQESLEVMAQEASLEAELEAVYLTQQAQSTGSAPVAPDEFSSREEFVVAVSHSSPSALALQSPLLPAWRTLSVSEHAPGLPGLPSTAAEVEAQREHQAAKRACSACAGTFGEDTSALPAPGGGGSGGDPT
Sequence of PPP2CA (gene 5515) (P67775 whole entry, looked up): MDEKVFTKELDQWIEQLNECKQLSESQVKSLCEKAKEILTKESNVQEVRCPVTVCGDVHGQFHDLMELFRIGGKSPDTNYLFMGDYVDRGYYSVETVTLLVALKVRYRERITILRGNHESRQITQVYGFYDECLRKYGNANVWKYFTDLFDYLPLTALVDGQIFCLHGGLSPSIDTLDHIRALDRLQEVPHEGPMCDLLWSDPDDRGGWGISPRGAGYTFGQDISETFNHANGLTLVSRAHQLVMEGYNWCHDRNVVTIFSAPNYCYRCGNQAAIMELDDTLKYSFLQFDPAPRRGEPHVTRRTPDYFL
Sequence of human Phosphoinositide 3-kinase alpha (PI3Ka), PIK3CA (gene 5290) (P42336 whole entry, looked up): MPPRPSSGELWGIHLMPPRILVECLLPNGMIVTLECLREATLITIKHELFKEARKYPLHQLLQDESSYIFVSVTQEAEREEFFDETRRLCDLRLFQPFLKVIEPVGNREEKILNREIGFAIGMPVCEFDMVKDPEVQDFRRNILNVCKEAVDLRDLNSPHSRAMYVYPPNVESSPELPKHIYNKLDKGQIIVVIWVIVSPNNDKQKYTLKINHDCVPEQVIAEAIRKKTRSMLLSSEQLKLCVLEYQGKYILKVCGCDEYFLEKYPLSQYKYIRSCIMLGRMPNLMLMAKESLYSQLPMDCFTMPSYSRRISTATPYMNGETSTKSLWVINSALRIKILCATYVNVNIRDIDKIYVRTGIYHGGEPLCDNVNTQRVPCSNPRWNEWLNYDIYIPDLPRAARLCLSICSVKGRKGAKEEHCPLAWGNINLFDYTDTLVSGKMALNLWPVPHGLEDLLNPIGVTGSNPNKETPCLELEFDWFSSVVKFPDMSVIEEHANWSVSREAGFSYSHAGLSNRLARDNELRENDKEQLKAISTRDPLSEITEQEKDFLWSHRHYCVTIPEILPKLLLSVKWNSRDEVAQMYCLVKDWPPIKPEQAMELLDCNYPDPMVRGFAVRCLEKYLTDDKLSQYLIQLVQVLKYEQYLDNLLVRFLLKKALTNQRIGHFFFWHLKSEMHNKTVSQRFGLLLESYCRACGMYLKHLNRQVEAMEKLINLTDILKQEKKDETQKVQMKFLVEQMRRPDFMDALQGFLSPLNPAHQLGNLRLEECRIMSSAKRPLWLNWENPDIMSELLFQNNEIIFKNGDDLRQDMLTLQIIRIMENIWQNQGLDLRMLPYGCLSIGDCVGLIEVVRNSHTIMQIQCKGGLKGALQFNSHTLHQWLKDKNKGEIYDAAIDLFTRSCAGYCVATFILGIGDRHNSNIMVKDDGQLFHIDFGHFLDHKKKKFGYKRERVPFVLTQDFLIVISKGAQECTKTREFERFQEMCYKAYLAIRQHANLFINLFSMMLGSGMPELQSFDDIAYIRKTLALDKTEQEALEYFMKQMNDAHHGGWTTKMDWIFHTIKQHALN

On to `CCCN(CCC)c1c([N+](=O)[O-])cc(S(N)(=O)=O)cc1[N+](=O)[O-]`, for which the compound was called inactive in [1], in [2], in [3], in experiment [4], in experiment [5] and in [6]. Also, the result (in experiment [7]; in [8]; with PPP2CA (gene 5515); in [9]; in [10]; in experiment [11]) was inactive.
Turning to `CNC(=S)S`, the call in experiment [12], in [1], in experiment [13], in experiment [14], in [2] and in experiment [15] was inactive. Also, in [11], the result was inactive.
Consider `CCCCNC(=O)OCC#CI`, for which the compound was called inactive in experiment [9].
With `COC(=O)C=C(C)OP(=O)(OC)OC`, the compound was called inactive in [14].
As to `N#Cc1cc(Br)c(O)c(Br)c1`, in [13], the outcome was inactive.
On to `COC(=O)c1ccccc1C(=O)OC`, for which, in experiment [8], the result was inactive.
As for `CCOP(=S)(OCC)SCn1c(=O)oc2cc(Cl)ccc21`, the call in experiment [13] and in [6] was inactive. In addition, the AC50 in [5] was 9.57 µM (active).
Consider `CC1COC(Cn2cncn2)(c2ccc(Oc3ccc(Cl)cc3)cc2Cl)O1` (configuration not stated), for which the result in [16] and in [6] was inactive.
For `Cc1ccc(-c2c(Cl)nc(C#N)n2S(=O)(=O)N(C)C)cc1`, the concentration at half-maximal activity (AC50) in [6] was 11.7 µM (active).
On to `COc1cnc(OC)n2nc(NS(=O)(=O)c3c(OCC(F)F)cccc3C(F)(F)F)nc12`, for which the outcome (in experiment [7]; with PPP2CA (gene 5515)) was inactive.
Turning to `CC1=C(C(=O)Nc2ccccc2)SCCO1`, the call in experiment [8] was inactive.
With `N#Cc1nn(-c2c(Cl)cc(C(F)(F)F)cc2Cl)c(N)c1S(=O)C(F)(F)F` (configuration not stated), the result in experiment [14], in experiment [15] and in experiment [8] was inactive.
On to `CS/C(C)=N/OC(=O)N(C)SN(C)C(=O)O/N=C(\C)SC`, for which the outcome in [8] was inactive.
Turning to `CCOC(=O)CC(SP(=S)(OC)OC)C(=O)OCC` (configuration not stated), the compound was classed as inactive (in experiment [16]; in [5]; in the experiment with PPP2CA (gene 5515); in experiment [9]).
Take `CON(C)C(=O)Nc1ccc(Cl)c(Cl)c1`: the half-maximal activity concentration (AC50) in experiment [5] was 3.85 µM (active); in experiment [6], 7.19 µM (active) and 9.03 µM (active).

The record behind these values is PubChem BioAssay (EPA / NIEHS).
